The target in the test is Relaxin receptor 1 (Homo sapiens) (UniProt Q9HBX9). Kind of test: qHTS Assay for Agonists of the Relaxin Receptor RXFP1: THP1 Hit Validation. Also: nearly all actives have a fitted effect of over 60% in size. Particulars: THP1-RXFP1 cells, cAMP TR-FRET, 30 min; series mostly up to 115 µM. An excerpt: The relaxin hormone is involved in the variety of biological functions in normal tissues and diseases. The role of relaxin is well-established in female reproduction and parturition, mammary gland and endometrial development, maintenance of myometrial quiescence during pregnancy. Relaxin signaling through its G protein-coupled receptor (GPCR) RXFP1 results in ECM remodeling through regulation of collagen deposition, cell invasiveness, proliferation and overall tissue homeostasis. […] Recombinant human relaxin (rhRlx) is currently being tested in clinical trials as a protective agent in congestive heart failure, in treating severe preeclampsia, and as an anti-fibrotic agent in systemic sclerosis.
Upon relaxin binding RXFP1 activation leads to the activation of adenylate cyclase (AC) via Gs. cAMP will activate PKA, which phosphorylates many signaling proteins. Thus, detection of cAMP increase is an easy and reliable indication of relaxin receptor activation. […] RXFP1 activation was assayed by changes in cAMP levels as detected with a time-resolved fluorescence energy transfer (TR-FRET) cAMP detection kit. […]
This is a cell-based assay for cAMP second messenger response to screen for agonists of the RXFP1 receptor. […] The cells were lysed and the cAMP levels were measured with a TR-FRET cAMP kit. […] The EC50 values were determined from concentration-response data modeled with the standard Hill equation […]
(qHTS replaces the single test concentration by a dilution series.)

Structures are written as SMILES. Records with an inconclusive call do not appear. Where a call stands in place of a potency, no number is given. The source made the active and inactive calls. Calls follow the shape of the dose curve; as a rule, active = well fitted activation curve with a large enough effect; inconclusive = small, poorly fitted or top-dose-only effect; inactive = no such curve, though single readings can be large or run the other way.
Potency is read from the fitted curve at half-maximal effect.

Relaxin receptor 1 (Homo sapiens), sequence (Q9HBX9 whole entry, looked up): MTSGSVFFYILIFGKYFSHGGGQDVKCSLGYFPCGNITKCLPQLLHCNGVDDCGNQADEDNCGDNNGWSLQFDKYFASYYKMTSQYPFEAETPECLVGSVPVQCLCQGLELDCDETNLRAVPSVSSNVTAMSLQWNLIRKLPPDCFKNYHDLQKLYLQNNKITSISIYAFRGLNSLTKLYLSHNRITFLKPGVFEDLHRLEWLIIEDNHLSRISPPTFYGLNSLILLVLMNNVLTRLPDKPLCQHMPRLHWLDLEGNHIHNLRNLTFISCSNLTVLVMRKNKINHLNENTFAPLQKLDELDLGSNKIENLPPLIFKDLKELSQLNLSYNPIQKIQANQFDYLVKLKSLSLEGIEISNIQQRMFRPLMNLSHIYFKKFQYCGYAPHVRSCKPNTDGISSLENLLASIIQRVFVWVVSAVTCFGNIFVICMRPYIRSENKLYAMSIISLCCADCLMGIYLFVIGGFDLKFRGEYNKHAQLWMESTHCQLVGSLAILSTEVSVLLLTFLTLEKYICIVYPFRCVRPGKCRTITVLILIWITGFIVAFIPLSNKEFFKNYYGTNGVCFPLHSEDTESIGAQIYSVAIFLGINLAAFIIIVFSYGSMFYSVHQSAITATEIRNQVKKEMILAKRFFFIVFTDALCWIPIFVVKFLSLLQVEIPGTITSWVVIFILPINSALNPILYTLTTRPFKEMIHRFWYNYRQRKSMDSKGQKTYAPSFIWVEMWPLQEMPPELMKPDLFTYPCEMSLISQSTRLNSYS

With `O=c1[nH]c(O)c(N=Nc2ccc([N+](=O)[O-])cc2)c(=O)[nH]1`, the Potency was 11 µM (active). For `CCC(Oc1cc(Cl)ccc1Cl)C(=O)N1CCC2(CC1)OCCO2` (configuration not stated) the value was “inactive”.

The values are drawn from PubChem BioAssay AID492949 (National Center for Advancing Translational Sciences (NCATS), 2010).
